# Assay outcomes: PubChem, National Center for Advancing Translational Sciences (NCATS)
# TGFb inhibitor: qHTS for Inhibitors of TGF-b | HepG2 CAGA-GFP TGF-b/SMAD3 reporter, GFP fluorescence, 18 h; TGF-beta stimulated, 500 pg/mL final | Potency, µM (highest dose often 46.1 µM), for inactives: at the highest dose activity, negative = inhibition, most hits filed as inhibitors | 410,000 compounds, 1.2% hits | AID 588855, 2011; note: % is set by controls: 0 for no effect and ±100 for the full control effect; nearly all actives have a fitted effect of over 65% in size
#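 HEPG2 CAGA-GFP cells (1000/well, DMEM with 1% FBS) were pre-incubated 2 h at 37 degrees C, given compound by pin tool, then stimulated with TGF-beta at 500 pg/mL final for 18 h before per-cell GFP fluorescence imaging.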
# Nrf2 inh: Nrf2 qHTS screen for inhibitors; A549 ARE-Fluc reporter, luciferase luminescence, 18-24 h; Potency, µM (doses to about 46 µM), without a hit: top-dose activity change, negative = inhibition, usual class: inhibitors; 360,000 compounds, 2.1% hits; AID 504444, 2011; note: % is set by controls: 0 for no effect and ±100 for the full control effect; nearly all actives have a fitted effect of over 60% in size
#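 A549 ARE_Fluc cells (5000/well, 5% FBS OPTI-MEM) pre-incubated 2 h, then treated with compounds 18-24 h at 37C/5% CO2 in concentration-response. CellTiter-Fluor viability read first; BugLite luciferase luminescence after 15 min at room temperature gives Nrf2 activity.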
# HepG2 viability: qHTS for Inhibitors of TGF-b: Cytotox Counterscreen. HepG2 CAGA-GFP viability, ATP luminescence, 18 h. AID 588856, 2011. 410,000 compounds, 0.76% hits. Potency, µM (highest dose often 46.1 µM), for inactives: at the top dose activity change, negative = cytotoxicity, hits mostly cytotoxic
#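 HepG2 CAGA-GFP cells (1000/well, DMEM with 1% FBS) received compound, then TGF-beta at 500 pg/mL final, and were incubated 18 hours at 37 degrees C. Viability was read by CellTiter-Glo luminescence. Media-only wells were set as complete cell-killing and DMSO as no toxicity.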
# A549 viability: Nrf2 qHTS screen for inhibitors: counterscreen for cytotoxicity; A549 ARE-Fluc cells, CellTiter-Fluor viability, 18-24 h; 390,000 compounds, 0.16% hits; Potency, µM (series often up to 46 µM), inactives show at the highest dose activity change, negative = cytotoxicity, hits mostly inhibitors; note: % is set by controls: 0 for no effect and ±100 for the full control effect
#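 Cytotoxicity counterscreen: CellTiter-Fluor fluorescence was measured in A549 ARE_Fluc cells after 18-24 h of compound exposure in a concentration series. The subsequent BugLite luminescent read reports ARE-luciferase activity.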
# Nrf2 ARE act: qHTS of Nrf2 Activators; AREc32 ARE-luciferase reporter (MCF7-derived line), luminescence, 24 h; Potency, µM (series often up to 46.1 µM), for inactives: top-dose activation, most hits filed as activators; 410,000 compounds, 0.31% hits; AID 624171, 2012; note: % of control where 0% means no effect; nearly all actives have a fitted effect of over 65% in size
#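 ARE activation measured as luciferase luminescence (Steady-Glo, 30 min RT) in AREc32_Fluc cells after 24 hr compound exposure at 37 deg C, 5% CO2; cells seeded overnight at 1000/well in OPTI-MEM, 5% FBS.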
# * = called active by the depositor; ? = inconclusive; . = no result shown; ! = not active in a repeat; [ ] = remark or other dose. Shown are actives, neighbours in structure and some others; about 3.6% of the full set was active somewhere. Calls come from the whole dose curve; as a rule, active = well fitted curve in the direction sought with a large enough effect; inconclusive = small, poorly fitted or top-dose-only effect, or another doubt; inactive = no such curve, though single readings can be large; an effect the other way counts as inactive or inconclusive. Potency is the fitted concentration of half-maximal effect.
SMILES,TGFb inhibitor,Nrf2 inh,HepG2 viability,A549 viability,Nrf2 ARE act
COc1ccc(-c2csc(N(CCCN(C)C)C(=O)c3cccs3)n2)cc1,-23.3%,16.9%,10µM*,-5.9%,5.5%
COc1cc(/C=N/N=C2/C(=O)Nc3ccccc32)cc(OC)c1O,?,15.8%,-19.0%,1.8%,11.2µM*
Cc1cc(Nc2cccc(C(F)(F)F)c2)nc2ccc(NC(=O)Cc3ccc(Cl)cc3)cc12,?,16.4µM*,10µM*,?,-0.7%
COc1ccccc1C(=O)NCC(=O)N=Nc1c(O)n(C(C)C)c2ccccc12,-18.7%,23.1µM*,8.4%,-15.2%,-0.4%
COc1cc(NC(=O)COC(=O)[C@@H]2CCCN2S(=O)(=O)c2ccc(Cl)cc2)cc(OC)c1OC,8.3%,.,10.1%,-0.3%,0.0%
CCCCN1C(=O)C(=O)N(CC(=O)c2ccc[nH]2)C1=O,-28.7%,5.3%,-4.5%,0.3%,0.9%
CCn1c(C(=O)NCc2cccc(Br)c2)cc2oc3ccccc3c21,.,?,-56.3%,-9.9%,-0.3%
CCOCCCNC(=O)c1ccc(Cn2c(=O)c3cccn3c3cccnc32)cc1,?,-1.2%,7.9%,2.5%,-0.8%
Cc1cc(N/N=C/c2ccc3c(c2)OCO3)nc2ccccc12,-8.4%,-22.1%,20µM*,-27.3%,2.6%
CC(=O)N1CCC2(CC1)OC(=O)C(C)=C2C(=O)NCc1ccccc1Cl,-0.8%,?,1.4%,4.9%,-0.3%
S=C(Nc1ccccc1Cl)N(Cc1ccccc1)Cc1ccccn1,-16.3%,20.6µM*,-4.6%,-10.2%,-0.1%
O=C(/C=C/c1cccnc1)/C=C/c1cccnc1,3.55µM*,?,6.31µM*,?,?
COc1ccc(NC(=O)C2Cc3c(-c4ccc5c(c4)OCO5)ccnc3O2)cc1OC (configuration not stated),-5.7%,.,-38.0%,.,0.1%
Cc1cc(/C=N/n2c(COc3ccccc3)nc3ccccc3c2=O)c(O)c([N+](=O)[O-])c1,15.8µM*,?,-18.7%,-9.2%,4.8%
COc1ccc(C(=O)O/N=C(\C)c2nccs2)cc1,0.2%,?,7.5%,19.2%,3.4%
O=C(COC(=O)/C=C/c1ccccc1[N+](=O)[O-])Nc1ccc(OC(F)F)cc1,0.0%,6.7%,1.4%,-4.5%,1.3%
COc1ccccc1OCC(=O)Nc1nnc(-c2ccco2)s1,2.8%,6.9%,9.0%,11.3%,11.2µM*
CC12CCC(=O)C=C1CCC1C2CCC2(C)C1CC[C@]2(O)C(=O)CO (some centres not stated),23.6%,?,12.3%,-18.1%,-0.3%
COc1ccc(OC)c(CCNC(=O)C(=O)Nc2ccc3nc4n(c(=O)c3c2)CCCCC4)c1,0.9%,20.6µM*,-3.5%,-3.2%,-0.6%
CCOC(=O)C1=CN(Cc2cccc(F)c2)S(=O)(=O)NC1c1ccc2ccccc2c1 (configuration not stated),12.6µM*,?,-11.1%,-7.2%,-0.1%
CCOc1ccccc1CNCc1c(C(=O)O)n(Cc2ccc(F)cc2)c2cc(C)ccc12,0.8%,?,-26.8%,18.4µM*,-0.3%
Cc1c(C(=O)O)oc2ccc(S(=O)(=O)NCCC3=CCCCC3)cc12,-3.3%,?,11.8%,2.0%,0.3%
Cn1nnnc1Sc1ncnc2scc(-c3cc4ccccc4o3)c12,2.51µM*,?,4.47µM*,-27.4%,?
O=C1c2ccccc2C(=O)c2cc(S(=O)(=O)Nc3ccccc3)ccc21,20µM*,?,-104.4%,-13.1%,0.3%[9.22 µM]
CCN1CCN(Cc2c(O)ccc3oc(C)c(C(=O)Nc4cccc(C(F)(F)F)c4)c23)CC1,?,1.8%,12.6µM*,9.7%,20.9%
SMILES,TGFb inhibitor,Nrf2 inh,HepG2 viability,A549 viability,Nrf2 ARE act
Cc1csc(NC(=O)c2ccc(N3CCCC3=O)cc2)n1,1.2%,?,-38.1%,3.9%,-4.0%
CN(C)S(=O)(=O)N1CCC(n2nccc2NC(=O)CCc2ccccc2)CC1,-0.9%,1.0%,3.2%,6.1%,0.4%
COc1ccc(Cn2c(C(=O)O)c(CNCc3cccs3)c3ccc(C)cc32)cc1,?,-21.6%,-40.7%,?,5.8%
O=c1c2c([N+](=O)[O-])cc([N+](=O)[O-])cc2nc2ccccn12,-25.0%,-11.9%,-24.9%,-24.1%,7.3%
COC(=O)c1c(NC(=O)C(C)(C)C)sc2c1C(C(=O)OC)CC2 (configuration not stated),4.5%,-15.5%,-0.1%,-9.8%,0.5%
CCOc1ccccc1C(=O)NC1CCN(CC(=O)Nc2cc(OC)ccc2OC)CC1,-14.4%,23.1µM*,-21.7%,-0.4%,0.5%
O=C(C#Cc1ccccc1)c1ccccc1,10µM*,.,12.6µM*,.,-5.1%
Cc1ccccc1Nc1nc(N)nc(-c2oc3ccccc3c2C)n1,0.0%,5.6%,21.7%,-8.5%,2.3%
COc1ccc(C(=O)NNC(=O)c2ccc3ccccc3n2)cc1,?,?,-12.5%,-27.4%,?
CNC(=O)COc1ccccc1C(=O)Nc1ccc2c(c1)oc1ccccc12,2.6%,7.31µM*,-40.4%,2.0%,-2.0%
C=CCC[C@@H](Cc1ccc(F)cc1)C(=O)OC[C@@H](Cc1c[nH]c2ccccc12)NC(=O)[C@@H](CC=C)CC(=O)N(CCO)Cc1ccccc1,12.6µM*,?,-69.4%,?,-1.7%
O=C(c1ccc(Cl)cc1Cl)C1(n2cncn2)Oc2ccccc2C1O (configuration not stated),-5.5%,10.3µM*,-32.8%,0.6%,3.1%
Cc1ccc(C(C)(C)C)cc1S(=O)(=O)Nc1cccc(C(=O)N2CCN(c3ccccn3)CC2)c1,28.2µM*,?,-30.7%,-18.9%,0.0%
CCCCNC(=O)c1ccc(CNS(=O)(=O)c2ccc(Br)cc2)cc1,-13.2%,2.5%,-26.3%,-4.2%,-0.1%
Cc1occc1C(=O)N/N=C/C(Br)=C/c1ccccc1,-4.2%,?,-5.9%,-15.8%,15.8µM*
Cc1ccc(NC(=O)C(=O)NCC2CCCN2S(=O)(=O)c2cccs2)c(C)c1 (configuration not stated),-15.7%,?,-16.2%,16.6%,-0.8%
COc1ccc(-c2cc(C(F)(F)F)nc(S(=O)(=O)CCC(=O)N3CCOCC3)n2)cc1,-7.8%,-7.0%,7.4%,-3.0%,9.7%
CC(C)C[C@@H](CN1CCC[C@@H]1CN1C(=S)NC[C@@H]1Cc1ccccc1)N1C[C@H](Cc2ccc(O)cc2)N(CC2CCCCC2)C1=S,?,.,-17.4%,.,-0.2%
CCc1ccc2ncc3c(-c4ccc(F)cc4)nn(CC(=O)NCc4ccccc4)c3c2c1,34.3%,19.0%,6.4%,3.2%,0.1%
CCOc1ccc(C(=O)NCC(=O)NCCCn2nc(C)cc2C)cc1OCC,-19.7%,0.4%,-23.4%,0.5%,-0.3%
CC(=O)Nc1ccc2ccccc2c1,1.9%,29.5%,-9.6%,2.2%,1.4%
CCn1cc(C(=O)N2CCN(c3cc(Cl)ccc3C)CC2)c(=O)c2cc(S(=O)(=O)N3CCOCC3)ccc21,?,20.6µM*,-42.2%,-12.1%,-0.7%
CN1C(=O)N(CC(=O)Nc2cccc(S(=O)(=O)N(C)c3ccccc3)c2)C(=O)C12CCCCC2,-2.4%,-18.0%,0.0%,-7.5%,-0.2%
NC(=O)c1ccc(Nc2ccc([N+](=O)[O-])cc2[N+](=O)[O-])cc1,-7.8%,?,-18.2%,-7.1%,6.8%
Clc1cccc(Cl)c1/C=N\Nc1nccs1,?,11.3%,-15.5%,0.7%,10µM*
CCOC(=O)C1=C(N)Oc2cc(O)ccc2C1c1cccc(Cl)c1 (configuration not stated),20µM*,-29.6%,2.8%,-24.6%,-0.1%
